Source: PubChem (several laboratories)
Rows were chosen to be rich in hits. Some 1.3% of all compounds tested hit in one or more screens of this group.
CRFBP-R2 agonist = agonists of human CRF-binding protein/CRF-R2 receptor complex; HEK293 CRF-R2/CRF-BP, calcium dye fluorescence (FLIPR); percent of saturating CRF peptide response; activation, % at 13.2 µM; 350,000 compounds, 0.46% hits; AID 588473;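 active means activation of at least 50%, plus an integration ratio under a set limit after plate pattern correction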;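 further: plate controls were neutral control wells without compound for no effect and CRF at EC100 for full effect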
CRFBP-R2 block = CRF-BP/CRF-R2 complex antagonism; HEK293 CRF-R2/CRF-BP, CRF-induced calcium fluorescence; inhibition, % at 11.8 µM; 350,000 compounds, 0.59% hits; AID 588475;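 active means inhibition of the ligand-induced calcium signal above about 50% at the single tested concentration, limit read from the data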
RTF Ca sens inh = cardiac RTF calcium desensitization; P19429+P45379; IANBD-labeled cardiac RTF, Ca2+ fluorescence; inhibition, % at 7.15 µM; 340,000 compounds, 0.12% hits; AID 493244;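 active means inhibition above the mean inhibition of all tested compounds plus 3 SD, cut at about 17% in these data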;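 further: assay run at fixed EC70 calcium of 1.6 mM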
cardiac RTF act = cardiac RTF calcium sensitization; AID 493008; IANBD-labeled TnC RTF fluorescence at EC20 calcium; 0% EC20 calcium, 100% full calcium; P19429+P45379; activation, % at 7.2 µM; 340,000 compounds, 0.24% hits;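 active means activation above the mean over all tested compounds plus 3 SD, cut at about 30% in these data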;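 further: rise in fluorescence read as greater calcium sensitivity of cardiac thin filaments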
C-LANA FP = blocks KSHV LANA C-terminal domain binding to DNA | MBP-C-LANA/FAM-LBS DNA binding, fluorescence polarization | inhibition, % at 9 µM | 340,000 compounds, 0.078% hits;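 active means highest replicate inhibition at or above 60% at 9 µM, even if other replicates fall short; inactive means all replicates below 60% inhibition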;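 further: 0% = neutral control wells and 100% = 4 µM acridine orange control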
Keap1-Nrf2 PPI = inhibitors of human Keap1-Nrf2 protein-protein interaction | Q14145 | Keap1 Kelch-Nrf2 peptide fluorescence polarization, 1536-well | inhibition, % at 9.4 µM | 340,000 compounds, 0.15% hits | AID 504523; in the data active means inhibition above about 12%;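 further: human Keap1 Kelch domain with fluorescein labeled Nrf2 9mer peptide probe; 0% = neutral control wells and 100% = peptide positive control; higher means more block of Keap1 binding to Nrf2 peptide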
Target sequence (Q14145 whole entry, looked up, the tested form may be a part): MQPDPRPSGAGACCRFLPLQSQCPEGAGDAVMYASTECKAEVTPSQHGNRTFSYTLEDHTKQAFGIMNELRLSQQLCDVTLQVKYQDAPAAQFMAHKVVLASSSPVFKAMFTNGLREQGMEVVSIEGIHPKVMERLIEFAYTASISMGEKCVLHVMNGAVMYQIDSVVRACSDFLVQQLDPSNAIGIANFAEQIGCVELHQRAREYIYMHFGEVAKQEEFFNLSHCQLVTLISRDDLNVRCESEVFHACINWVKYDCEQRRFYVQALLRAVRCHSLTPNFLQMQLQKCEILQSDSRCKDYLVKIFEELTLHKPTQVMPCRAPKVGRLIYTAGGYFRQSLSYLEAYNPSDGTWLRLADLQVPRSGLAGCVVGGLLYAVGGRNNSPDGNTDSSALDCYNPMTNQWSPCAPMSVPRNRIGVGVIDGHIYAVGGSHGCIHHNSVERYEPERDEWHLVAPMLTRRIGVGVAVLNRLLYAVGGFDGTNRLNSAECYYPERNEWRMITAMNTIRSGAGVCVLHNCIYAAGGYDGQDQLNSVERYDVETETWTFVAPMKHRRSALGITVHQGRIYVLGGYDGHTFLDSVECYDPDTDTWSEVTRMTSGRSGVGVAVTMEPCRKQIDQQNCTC
Active calls of the source: *.

For Cc1cc(=O)[nH]c(N=N/C(=N/Nc2ccc(O)cc2)c2ccccc2)n1 the results were CRFBP-R2 agonist -1.2, CRFBP-R2 block -15.2, RTF Ca sens inh -11.3, cardiac RTF act 1.5, C-LANA FP 0.2 and Keap1-Nrf2 PPI 2.4.
Screening O=C(NCc1ccco1)c1ccc(N2CCCCC2)c([N+](=O)[O-])c1 returned CRFBP-R2 agonist -1.5, CRFBP-R2 block 1.3, RTF Ca sens inh 6.3, cardiac RTF act -5.2, C-LANA FP -0.3 and Keap1-Nrf2 PPI 1.4.
For O=C1c2ccccc2-c2cccc(NS(=O)(=O)c3ccc(C(F)(F)F)cc3)c21 the results were CRFBP-R2 agonist 96.8*, CRFBP-R2 block -63.3, RTF Ca sens inh -12.5, cardiac RTF act 2.5, C-LANA FP 0.8 and Keap1-Nrf2 PPI -0.7.
Screening CC1CCCCN1S(=O)(=O)c1cnc(Cl)c(Br)c1 (centres undefined) returned CRFBP-R2 agonist 0.6, CRFBP-R2 block -4.5, RTF Ca sens inh -6.5, cardiac RTF act 0.2, C-LANA FP 0.8 and Keap1-Nrf2 PPI -0.3.
`Cc1cc(OCC(=O)Nc2ccccn2)c2c(C)cc(=O)oc2c1` gave CRFBP-R2 agonist -0.3, CRFBP-R2 block -15.8, RTF Ca sens inh -8.5, cardiac RTF act -1.3, C-LANA FP 2.8 and Keap1-Nrf2 PPI 0.2.
CCN(CC(=O)Nc1c(F)cccc1F)C(=O)c1ccc2c(=O)n3c(nc2c1)CCC3 was read as CRFBP-R2 agonist -0.9, CRFBP-R2 block 103.7*, RTF Ca sens inh -2.8, cardiac RTF act -1.4, C-LANA FP 0.7 and Keap1-Nrf2 PPI -0.8.
`CC#CCCCC(=O)Nc1ccccc1C(=O)O` gave CRFBP-R2 agonist -0.2, CRFBP-R2 block 63.2*, RTF Ca sens inh -6.6, cardiac RTF act 3.7, C-LANA FP 0.5 and Keap1-Nrf2 PPI 1.0.
`Cc1cc(C)nc(/N=C(\N)Nc2ccc(CC(=O)OC(C)C)cc2)n1` gave CRFBP-R2 agonist 101.3*, CRFBP-R2 block -5.7, RTF Ca sens inh -12.2, cardiac RTF act -1.4, C-LANA FP 2.8 and Keap1-Nrf2 PPI 2.2.
O=C(Nc1cccc(S(=O)(=O)N2CCCCC2)c1)c1ccc(S(=O)(=O)C(F)F)cc1 was read as CRFBP-R2 agonist 1.8, CRFBP-R2 block 54.0*, RTF Ca sens inh -3.7, cardiac RTF act -0.3, C-LANA FP 1.1 and Keap1-Nrf2 PPI 1.4.
Screening Cc1ccc(N=Nc2[nH]c3ccccc3c2O)cc1 returned CRFBP-R2 agonist 1.1, CRFBP-R2 block -1.6, RTF Ca sens inh -46.9, cardiac RTF act 36.2*, C-LANA FP 2.1 and Keap1-Nrf2 PPI -5.1.
Screening O=C(NCCCN1CCOCC1)C(=O)NCCc1ccccc1 returned CRFBP-R2 agonist -0.1, CRFBP-R2 block 15.5, RTF Ca sens inh -6.7, cardiac RTF act 0.4, C-LANA FP 1.1 and Keap1-Nrf2 PPI -5.8.
CC(=O)c1sc2nc(-c3cccs3)cc(C(F)(F)F)c2c1N was read as CRFBP-R2 agonist 113.2*, CRFBP-R2 block -53.7, RTF Ca sens inh -26.3, cardiac RTF act 17.1, C-LANA FP 10.2 and Keap1-Nrf2 PPI 0.3.
`COc1ccc(C2=NN(c3ccc(C=O)cc3)C(c3ccccc3)C2)cc1` (centres undefined) gave CRFBP-R2 agonist 0.9 and CRFBP-R2 block -7.7.
O=C(Nc1ccc2c(c1)CCC2)C1CCN(c2ncccn2)CC1 was read as CRFBP-R2 agonist -1.1, CRFBP-R2 block 9.6, RTF Ca sens inh -3.7, cardiac RTF act -0.9, C-LANA FP 0.0 and Keap1-Nrf2 PPI -2.8.
For COc1ccc(CNC(=O)C(C)Sc2nc3ccccc3c(=O)n2CCCN2CCOCC2)cc1 (centres undefined) the results were CRFBP-R2 agonist -0.9, CRFBP-R2 block 2.8, RTF Ca sens inh -0.9, cardiac RTF act 6.5, C-LANA FP -1.4 and Keap1-Nrf2 PPI -2.2.
Screening O=c1[nH]c2cc3c(cc2cc1C(c1nnnn1C1CCCC1)N1CCCc2ccccc21)OCCO3 (centres undefined) returned CRFBP-R2 agonist 57.4*, CRFBP-R2 block -71.5, RTF Ca sens inh -6.0, cardiac RTF act 3.1, C-LANA FP -1.4 and Keap1-Nrf2 PPI 0.4.
Screening COc1ccc(-c2nnc(NC(=O)c3ccc(S(=O)(=O)N4COCC4(C)C)cc3)o2)cc1 returned CRFBP-R2 agonist -0.2, CRFBP-R2 block -10.1, RTF Ca sens inh -5.4, cardiac RTF act 4.6, C-LANA FP 0.2 and Keap1-Nrf2 PPI 6.4.
`CCn1ncc(C(=O)Nc2ccc([N+](=O)[O-])cc2OC)c1C` gave CRFBP-R2 agonist 2.1, CRFBP-R2 block 51.1*, RTF Ca sens inh 1.8, cardiac RTF act -6.8, C-LANA FP -1.3 and Keap1-Nrf2 PPI -0.2.
Screening O=C(O)c1ccccc1C(=O)Nc1ccc(Oc2cccc3ccccc23)cc1 returned CRFBP-R2 agonist 126.2*, CRFBP-R2 block 20.5, RTF Ca sens inh -0.6, cardiac RTF act 7.3, C-LANA FP -0.1 and Keap1-Nrf2 PPI -1.4.
`COC(=O)CN1CCN(C(c2ccccc2)c2ccccc2)CC1` gave CRFBP-R2 agonist 0.5, CRFBP-R2 block 5.9, RTF Ca sens inh -4.4, cardiac RTF act -2.8, C-LANA FP 0.3 and Keap1-Nrf2 PPI -0.9.
Screening Cc1ccc(/C(C#N)=C\c2ccc(N3CCOCC3)o2)cc1 returned CRFBP-R2 agonist 2.3, CRFBP-R2 block 0.3, RTF Ca sens inh -12.8, cardiac RTF act 14.5, C-LANA FP 2.2 and Keap1-Nrf2 PPI -6.2.
c1nnc(NC2=NCCC2)s1 was read as CRFBP-R2 agonist -2.7, CRFBP-R2 block -4.5, RTF Ca sens inh 6.4, cardiac RTF act 3.8, C-LANA FP -1.2 and Keap1-Nrf2 PPI -0.5.
`C=CCn1c(C)cc(C(=O)CSc2nnc(Cc3ccccc3)o2)c1C` gave CRFBP-R2 agonist -0.7, CRFBP-R2 block 56.0*, RTF Ca sens inh -3.9, cardiac RTF act 2.6, C-LANA FP 0.7 and Keap1-Nrf2 PPI -2.7.
Cc1nc2ccc(NS(=O)(=O)c3ccc(C)c(C)c3)cc2s1 was read as CRFBP-R2 agonist -3.0, CRFBP-R2 block 77.9*, RTF Ca sens inh -21.7, cardiac RTF act 5.6, C-LANA FP 0.4 and Keap1-Nrf2 PPI -6.7.
`O=C(CCN1C(=O)C2C3C=CC(C4CC34)C2C1=O)OCC(=O)c1ccccc1` (centres undefined) gave CRFBP-R2 agonist -11.5, CRFBP-R2 block -16.1, RTF Ca sens inh 4.6, cardiac RTF act -1.6, C-LANA FP 2.3 and Keap1-Nrf2 PPI -7.9.
`CC(=O)NNC(=S)NC(=O)C(c1ccccc1)c1ccccc1` gave CRFBP-R2 agonist 18.8, CRFBP-R2 block -23.6, RTF Ca sens inh -5.0, cardiac RTF act -4.3, C-LANA FP 0.4 and Keap1-Nrf2 PPI 5.7.
Screening COCCn1c(=O)[nH]c(=O)c2cc(C(=O)c3cc(Cl)ccc3O)cnc21 returned CRFBP-R2 agonist 99.2*, CRFBP-R2 block -8.9, RTF Ca sens inh 6.2, cardiac RTF act 0.6, C-LANA FP -1.2 and Keap1-Nrf2 PPI 0.0.
`COc1cc(S(=O)(=O)NC2CCCCC2)ccc1Cl` gave CRFBP-R2 agonist -1.5, CRFBP-R2 block -0.3, RTF Ca sens inh -0.6, cardiac RTF act -0.3, C-LANA FP -0.8 and Keap1-Nrf2 PPI -3.3.
CC1(C)OC(=O)C(=Cc2ccc(-c3ccc(S(N)(=O)=O)cc3)o2)C(=O)O1 was read as CRFBP-R2 agonist 1.5, CRFBP-R2 block 81.2*, RTF Ca sens inh -5.9, cardiac RTF act 1.4, C-LANA FP -1.0 and Keap1-Nrf2 PPI 0.6.
